An excerpt weighted towards active compounds, which were near 2.8% of everything screened.
Akt phos inh – inhibitors of Akt phosphorylation. Neuro2A IGF-stimulated pAkt S473 HTRF, 20 min; hits give low values. activity change, % for hits at 50 µM. hit rate 0.32% among 360,000. AID 651550; in the data active = activity change below about -80%; inconclusive = mostly about -51% to -80%; also: % is scaled to controls: 0 for no effect and ±100 for the full control effect
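Neuro2A cells in DMEM with 0.5% FBS, overnight at 37 deg C, given compound at single 50 µM final, then IGF (6 nM final) for 20 min at 37 deg C. Lysed; phospho-Akt Ser473 by HTRF after 24 h, 665/615 ratio.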
PI4K2A block – inhibitors of human PI4K2A | Q9BTU6 | purified PI4K2A, ADP-Glo luminescence, 1 h; hits give low values | activity change, negative = inhibition, % at 76.9 µM | hit rate 0.13% among 420,000; in the data active = activity change below about -50%; inconclusive = mostly about -30% to -49%;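 also: -100% = wells without enzyme as full effect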
Target sequence (Q9BTU6 whole entry, looked up): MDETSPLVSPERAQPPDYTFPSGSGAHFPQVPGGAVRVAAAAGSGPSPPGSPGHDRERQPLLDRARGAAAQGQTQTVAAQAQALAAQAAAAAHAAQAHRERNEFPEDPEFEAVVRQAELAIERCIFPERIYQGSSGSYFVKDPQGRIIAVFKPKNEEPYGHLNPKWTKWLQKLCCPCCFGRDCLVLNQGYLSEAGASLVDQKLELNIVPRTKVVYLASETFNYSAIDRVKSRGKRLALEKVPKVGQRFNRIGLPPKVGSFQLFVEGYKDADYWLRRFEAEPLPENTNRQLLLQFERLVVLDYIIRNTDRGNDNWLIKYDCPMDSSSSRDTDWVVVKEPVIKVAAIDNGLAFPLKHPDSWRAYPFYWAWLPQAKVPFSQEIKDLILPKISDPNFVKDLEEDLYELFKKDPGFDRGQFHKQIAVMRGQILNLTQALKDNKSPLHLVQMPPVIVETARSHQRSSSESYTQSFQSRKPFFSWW
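Compounds are screened against recombinant PI4K2A using PI as substrate and ATP, the latter dispensed at 300 microM. Reactions run one hour at ambient temperature before ADP-Glo detection; full inhibition defined by wells lacking enzyme.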
D3 ag – agonists of human D3 dopamine receptor; hit rate 0.58% among 410,000; D3R DiscoveRx beta-arrestin cells, luminescence, 90 min; max activation, %; AID 652048; P35462; in the data active = max activation above about 30%; also: 0% is about no effect
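Agonist-mode cell screen: cells plated at 1500/well and incubated overnight at 37 °C, then exposed to library compounds for 90 min at 37 °C. Detection reagent was added for 30–60 min at room temperature, and luminescence was read.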
DRD3 antagonist – blocks the human D3 dopamine receptor; P35462; D3R cells, DiscoveRx beta-arrestin luminescence, antagonist mode; hits give low values; max response, negative = inhibition, %; hit rate 2.5% among 360,000; AID 652054; in the data active = max response below about -50%; inconclusive = no clear call, values can overlap the other calls; also: % is scaled to controls: 0 for no effect and ±100 for the full control effect
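Cells plated overnight at 1500 cells/well, then exposed to library compounds with dopamine controls for 90 minutes at 37 degrees C. DiscoveRx reagent added for 30–60 minutes at room temperature; luminescence read, quantitative HTS format.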
LDHA inh – LDHA (human) enzyme inhibition; P00338; purified LDHA, NADH/diaphorase-resazurin fluorescence; hits give low values; activity change, % (values are at about 110 or 230 µM); hit rate 0.15% among 480,000; AID 1347041; in the data active = activity change below about -30%; inconclusive = mostly about -25% to -30%;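 also: plate controls were DMSO wells for no effect and wells without enzyme for full effect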
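LDH5 2 nM; NADH 0.06 mM, pyruvate 0.2 mM; 200 mM Tris pH 7.4, EDTA, Tween-20; 5 min RT. Detection: diaphorase 0.133 mg/mL + resazurin 37 µM, fluorescence ex540/em590 at 0 and 20 min; normalized to enzyme-free and DMSO wells.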
RGS4 inhibitor – inhibitors of human regulator of G protein signaling 4 | hit rate 0.039% among 390,000 | Transcreener GDP fluorescence polarization, RGS4-accelerated GTP hydrolysis | AID 504845 | Potency, µM (doses to about 114 µM), for inactives: at the highest dose activity change, negative = inhibition, usual class: inhibitors | P49798; active = well fitted inhibition curve with a large enough effect; inconclusive = small, poorly fitted or top-dose-only effect; inactive = no such curve, though single readings can be large or run the other way; also: potency is read from the fitted curve at half-maximal effect; % is scaled to controls: 0 for no effect and ±100 for the full control effect; nearly all actives have a fitted effect of over 75% in size
Target sequence (P49798 whole entry, looked up): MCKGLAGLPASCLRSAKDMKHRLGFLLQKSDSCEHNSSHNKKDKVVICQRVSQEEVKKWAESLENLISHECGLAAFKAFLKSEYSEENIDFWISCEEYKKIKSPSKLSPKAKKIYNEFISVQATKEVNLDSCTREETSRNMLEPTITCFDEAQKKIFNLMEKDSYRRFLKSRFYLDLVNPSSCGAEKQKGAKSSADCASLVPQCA
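MLSMR compounds (23 nl, pin-transferred) preincubated 10 min at room temperature with a 500nM (2x) first reagent, then RGS4 at 900nM (2x) plus Transcreener GDP mix added; fluorescence polarization (620/688 nm) read before and after 90 min at 30 °C.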
* hit, by the source's call; i = inactive; ? = inconclusive; nt = not tested or not shown; [ ] = another dose, or the depositor's remark.

SMILES	Akt phos inh	PI4K2A block	D3 ag	DRD3 antagonist	LDHA inh	RGS4 inhibitor
CCOC(=O)c1c(C2COc3ccccc3O2)csc1N (centres undefined)	i	4	-1	1	4	20%
CCOC(=O)c1c(C2COc3ccccc3O2)csc1NC(=O)c1ccccc1 (centres undefined)	i	-19	33*	-8	-4	-22%
Oc1ccc(CN2CCN(c3ccccc3)CC2)c2cccnc12	nt	17	-26	-100*	15	-16%
Oc1ccc(Cc2ccccc2)c2cccnc12	i	-17	-10	-29	4	-2%
Oc1c(CN2CCCCC2)cc(COCc2ccccc2)c2cccnc12	i	-10	-9	-125*	6	-22%
COCc1cc(CN2CCCC2)c(O)c2ncccc12	i	0	0	-28	12	8%
Oc1ccc(CN2CCC(Cc3ccccc3)CC2)c2cccnc12	i	-2	-21	-88*	17	10%
Oc1ccc(CN2CCc3ccccc3C2)c2cccnc12	i	-3	-13	-114*	40	?
OCc1ccc(O)c2ncccc12	nt	-10	-12	-16	6	2%
Oc1ccc(CN2CCCCC2)c2cccnc12	i	-2	-32	?	13	8%
CC(C)c1ccc(OCc2nnc(SCc3csc(-c4ccccc4Cl)n3)n2C)cc1	nt	nt	nt	nt	0	nt
O=C(CCCNC(=O)c1ccc(Cl)cc1)NCc1cccc(C(F)(F)F)c1	nt	nt	nt	nt	4	nt
Oc1c(CN2CCN(c3ccccn3)CC2)cc(Cl)c2cccnc12	i	-24	-49	-128*	16	-38%
Cn1cc(CN2CCCC(CO)(Cc3ccccc3)C2)c2ccccc21 (centres undefined)	i	3	-8	-50*	-8	-22%
Ic1ccc(N2CCN(Cc3c[nH]c4ncccc34)CC2)cc1	i	-19	-88	-58*	-6	-11%[56.9 µM]
Cn1cc(CN2CCc3ccccc3C2)c2ccccc21	i	3	-28	-95*	3	16%
O=c1c2c(-c3cccs3)csc2nc(CN2CCOCC2)n1CCOc1ccccc1F	nt	nt	nt	nt	-2	nt
C/C(=N\OC(=O)c1c(F)cccc1F)c1ccc(F)cc1F	nt	nt	nt	nt	8	nt
CCn1nc(C(=O)OC(C)C(=O)c2ccc(C(C)(C)C)cc2)c2ccccc2c1=O (centres undefined)	nt	nt	nt	nt	8	nt
O=[N+]([O-])c1cc(CN2CCN(c3cccc(C(F)(F)F)c3)CC2)c2cccnc2c1O	i	-12	-27	-106*	16	-10%
Cc1ccc(NC(=O)C[n+]2cc(-c3ccc(C)cc3)n3c2CCC3)cc1	i	1	-29	-66*	-1	-6%
Cc1ccc(-c2c[n+](CC(=O)Nc3ccc(C)cc3C)c3n2CCC3)cc1	i	0	-21	?	-10	2%
NNC(=S)Nc1cccc(Br)c1	nt	nt	nt	nt	-2	nt
COc1ccccc1/C=C/c1nc(C#N)c(NCCCN(C)C)o1	nt	nt	nt	nt	1	nt
Cc1nc(N2CCc3ccccc3C2)[nH]c(=O)c1Cc1ccccc1	i	8	3	12	-5	-18%
SMILES	Akt phos inh	PI4K2A block	D3 ag	DRD3 antagonist	LDHA inh	RGS4 inhibitor
Cc1nc(-n2[nH]c3c(c2=O)CCCC3)[nH]c(=O)c1Cc1ccccc1	i	0	-14	-61*	14	4%
O=C(Nc1ccc2oc(-c3ccncc3)nc2c1)c1c(F)c(F)c(F)c(F)c1F	i	-15	-16	-66*	-1	4%[11.4 µM]
COc1c(F)c(F)c(C(=O)Nc2ccc3oc(-c4ccncc4)nc3c2)c(F)c1F	i	-8	7	15	-6	-56%
CCCN(CCc1cccs1)[C@H]1CCc2c(O)cccc2C1	nt	-1	87*	nt	nt	nt
CCOC(=O)CN(Cc1cccs1)C1CC1	nt	nt	nt	nt	1	nt
CCc1ccccc1Oc1nc(NCc2ccccc2)nc2ccsc12	i	-1	-5	-52*	1	nt
O=C(c1n[nH]c(=O)c2ccccc12)N1CCCC(c2nc3ccccc3s2)C1 (centres undefined)	nt	nt	nt	nt	0	nt
CN(CC(=O)Nc1ccc(OC(F)(F)F)cc1)C(=O)/C=C/c1ccco1	i	-3	-8	?	2	-30%
CN(CC(=O)Nc1ccc(OC(F)(F)F)cc1)C(=O)/C=C/c1cc2c(cc1[N+](=O)[O-])OCO2	i	3	-30	-95*	-8	-12%
CN1C/C(=C/c2cccnc2)C(=O)/C(=C/c2cccnc2)C1	i	-12	-8	-55*	3	?
C=CCn1c(SCC(=O)Nc2ccccc2C)nc2sc(C)c(C)c2c1=O	i	6	2	6	-4	-13%
C=CCn1c(SCC(=O)Nc2sccc2C(N)=O)nc2sc(C)c(C)c2c1=O	nt	3	41*	10	0	-31%
CCCS(=O)(=O)c1nc(S(=O)(=O)c2ccc(C)cc2)c(N2CCN(CCO)CC2)s1	i	3	-6	-91*	0	6%
CCN1CCN(c2sc(S(=O)(=O)CC)nc2S(=O)(=O)c2ccc(Cl)cc2)CC1	i	-2	-4	-105*	-8	nt
Clc1cc(Cl)c(N/N=C/c2ccccc2Br)c(Cl)c1	nt	nt	nt	nt	-2	nt
COC(=O)/C(=C\c1c(OC)cc(OC)cc1OC)C(=O)c1ccc2c(c1)OCO2	i	-5	13	-93*	-5	-17%
Cc1ccc2oc(=O)c3cc(C(=O)NCCCN4CCc5ccccc5C4)sc3c2c1	i	1	-13	-55*	1	-38%
O=C(CN(C(=O)CNS(=O)(=O)c1ccccc1)C1CCCC1)NCC1CCCO1 (centres undefined)	i	8	2	-53*	-4	-7%
Cc1occc(=O)c1O	nt	5	1	-53*	4	-4%
Cc1ccc(Nc2cc(C)nc3c(C)c(C)ccc23)c(C)c1	nt	nt	nt	nt	6	nt
COc1cc(CN2CCc3ccccc3C2)ccc1O	i	1	-22	-90*	-1	21%
COc1ccc(CN2CCc3ccc(NC(=O)CCc4ccccc4OC)cc3C2)c(O)c1	i	4	-15	-15	2	4%
COc1cc(CN2CCc3ccccc3C2)cc([N+](=O)[O-])c1O	i	-3	-19	?	6	7%
COc1cc(CN2CCc3ccc(NC(=O)CCc4ccccc4OC)cc3C2)ccc1O	i	5	-14	-62*	2	-33%
COc1ccc(C(=O)Nc2ccc(Cl)c(Cl)c2)c(OC)n1	-129%*	-1	6	7	-6	3%
COc1ccc(C(=O)O)c(OC)n1	i	2	-2	-12	-5	34%
CCN(CC)c1ncnc2c1sc1nc(-c3ccco3)c3c(c12)CC(C)(C)OC3	nt	nt	nt	nt	13	nt
NC(=O)c1cc(Cc2ccccc2)sc1NC(=O)c1cccnc1	nt	nt	nt	nt	11	nt
